# Screening data (PubChem BioAssay)
# HT1080NT lethal: kills 2HG-producing HT-1080-NT fibrosarcoma cells; HT-1080-NT fibrosarcoma viability, CellTiter-Glo ATP luminescence, 48 h; Potency, µM (highest dose often 46.1 µM), inactives show top-dose activity, negative = less viability, most hits filed as cytotoxic; hit rate 1.6% among 360,000;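 further: NT is the 2HG producing partner of a matched IDH1 knockdown line; potency means the concentration at half of the fitted maximal effect; 0% = DMSO-treated cells and -100% = media-only wells without cells; nearly all actives have a fitted effect of over 55% in size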
#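 Read-out is CellTiter-Glo luminescence after 10 minutes at room temperature, following 48 hours' compound treatment of HT-1080-NT cells (750 cells/well, RPMI, 5% FBS, 37 degrees C).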
# HT1080 IDH1KD tx: HT-1080 IDH1 knockdown cell toxicity (counter line) | HT-1080 IDH1 knockdown viability, ATP luminescence, 48 h | Potency, µM (doses to about 46.1 µM), for the others: at the highest dose activity, negative = toxicity, hits mostly cytotoxic | hit rate 2% among 360,000;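 further: potency means the concentration at half of the fitted maximal effect; 0% = DMSO wells and -100% = cell-free medium wells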
#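 Assay cells: HT-1080 with IDH1 knockdown, 750 per well, RPMI/5% FBS. Exposure: 48 h at 37 °C following 2 h pre-incubation. Read: CellTiter-Glo luminescence; fitted concentration-response, curve class assigned.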
# KB-V1 MDR tox: kills drug-selected multidrug resistant KB-V1 cells. KB-V1 MDR cells viability, CellTiter-Glo, 72 h. Potency, µM (titrated, usually from 46.1 µM), most hits filed as cytotoxic. hit rate 3.4% among 400,000; further: potency means the concentration at half of the fitted maximal effect; nearly all actives have a fitted effect of over 60% in size
#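 Luminescent ATP read-out (CellTiter-Glo, 10 min) measures survival of drug-selected KB-V1 MDR cells after 72 h, 37 degrees C compound exposure. Medium: phenol-red-free DMEM, 10% FBS. Values from fitted concentration-response curves.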
# KB-3-1 cytotox: kills parental KB-3-1 adenocarcinoma cells; hit rate 1.4% among 400,000; KB-3-1 viability, CellTiter-Glo ATP luminescence, 72 h; Potency, µM (doses to about 46.1 µM), actives largely listed as cytotoxic; AID 1347075; further: potency means the concentration at half of the fitted maximal effect; nearly all actives have a fitted effect of over 60% in size
#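 Cytotoxicity in the drug-sensitive parental line KB-3-1 was scored as loss of CellTiter-Glo luminescence following 72 h incubation with compound. Values come from curve fitting of normalized concentration-response data.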
# IL-1B inflam inh: blocks inflammasome-driven IL-1 beta release; THP-1 LPS/ATP IL-1B secretion, AlphaLISA, 16 h; active compounds read low; activity change, % at 57.5 µM; hit rate 4.7% among 360,000; AID 743279; in the data active means activity change below about -50%; inconclusive means mostly about -30% to -49%
#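 Secreted IL-1B measured by AlphaLISA bead assay after 16 h compound exposure of THP-1 cells; compounds (final up to 57.5 uM) added 1 h before LPS (250 ng/mL) and ATP (1.25 mM) stimulation; lower signal means less secretion.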
# * marks the source's active call; other numbers are inactive results; i = inactive; ? = inconclusive; . = not tested or not shown; ! = not active in a repeat; [ ] = remark or other dose. Only some compounds are listed: those with a hit (about 8.8% of all), similar ones and a draw of the others. Unless noted, the call rests on the fitted dose curve; in most records, active means well fitted curve in the direction sought with a large enough effect; inconclusive means small, poorly fitted or top-dose-only effect, or another doubt; inactive means no such curve, though single readings can be large; an effect the other way counts as inactive or inconclusive. Unless noted, on the % scale 0 is the no-effect control and ±100 the full control effect.
SMILES,HT1080NT lethal,HT1080 IDH1KD tx,KB-V1 MDR tox,KB-3-1 cytotox,IL-1B inflam inh
CC1CCC/C=C/C2CC(O)CC2C(O)/C=C/C(=O)O1 (stereo not drawn),?,?,?,?,-55.7*
COc1ccc(-c2cc(-c3ccccc3)[n+](C)c(-c3ccccc3)c2)cc1,?,14.6µM*,i,3.26µM*,-90.3*
O=C(COc1ccc(Cl)cc1)N(c1ccc(Cl)cc1)C1CN2CCC1CC2 (stereo not drawn),16.4µM*,14.6µM*,i,?,-95.5*
CC(C)CNc1c2c(nc3ccccc13)CCC2,-6.8%,-22.5%,?,?,-60.2*
O=C(C1CC(c2ccc(Cl)c(Cl)c2)=NO1)N1CCC2(CC1)OCCO2 (stereo not drawn),-2.5%,-4.5%[9.24 µM],i,i,-70.9*
CC(=NCc1cccnc1)c1c(O)n(C2CCCCC2)c(=O)[nH]c1=O,?,-3.5%,18.4µM*,i,-0.1
Cc1cccc(-c2nn3c(=O)cc(CN4CCN(C(=O)COc5ccc(Cl)cc5)CC4)nc3s2)c1,.,.,i,i,.
[N-]=[N+]=NCc1cn2cccnc2n1,-0.4%,13.0%,i,i,4.2
CCOC(=O)[C@]12Cc3cc(OC)ccc3[C@H]1N(CC(=O)OC)C(=O)c1ccccc12,5.2%,5.3%,i,i,32.1
NC(Cc1ccc(F)cc1)c1csc(Nc2ncccn2)n1 (stereo not drawn),5.8µM*,6.51µM*,?,?,-25.4
CCC(C)(C)n1nnnc1C(c1cccs1)N1CC=C(c2ccc(F)cc2)CC1 (stereo not drawn),?,-9.3%,i,i,-66.8*
CN(C)CCSC1c2ccccc2CSc2ccccc21 (stereo not drawn),-15.4%,-5.4%,i,i,-2.4
Oc1ccc2c3c1O[C@H]1[C@@H](O)CC[C@@]4(O)C(C2)N(CC2CCC2)CCC314 (stereo partly drawn),9.1%,15.7%,.,.,.
Nc1ccc(CC(N)c2csc(Nc3ncccn3)n2)cc1 (stereo not drawn),-14.4%,-29.7%,i,i,-14.8
CC(=O)OC(C)(C)/C=C/C(=O)[C@](C)(O)C1[C@H](O)C[C@@]2(C)C3CC=C4C(C[C@H](O)C(=O)C4(C)C)[C@]3(C)C(=O)C[C@]12C (stereo partly drawn),?,0.0326µM*,0.92µM*,0.0366µM*,-106.2*
COC(=O)C1=C(c2ccc(F)cc2OCc2ccccc2)C[C@@H]2CC[C@H]1N2C(=O)N1CCCCC1,?,-16.5%,?,?,7.6
CCOC(=O)C1C(=O)N(C)C2(C)CC1c1cc(OC)ccc1O2 (stereo not drawn),-1.3%,-1.0%,i,i,10.9
Cc1ccc(Cn2cccc(C(=O)Nc3ccc4c(c3)OCCO4)c2=O)cc1,.,.,?,i,.
CN1OCC2Cn3c(nc4ccccc43)C21 (stereo not drawn),1.0%,1.4%,?,?,41.5
Clc1ccc(COC(Cn2ccnc2)c2ccc(Cl)cc2Cl)cc1 (stereo not drawn),?,14.6µM*,?,?,0.0
C[C@]12CCC3C(CC[C@H]4C[C@@H](O)CC[C@]34C)C1CCC2=O (stereo partly drawn),0.3%,14.9%,?,i,37.9
c1ccc2c(c1)Sc1ccccc1N2CC1CN2CCC1CC2 (stereo not drawn),-6.8%,-3.9%,i,i,-24.2
CNc1cc(Cl)c2nonc2c1[N+](=O)[O-],3.26µM*,5.8µM*,?,?,-105.5*
Cc1ccccc1Cc1c(C)nc2c(C(=O)NCc3ccco3)cnn2c1C,?,?,?,i,?
O=C(CN1CCN(C(=O)CNC(=O)c2ccc(-c3ccccc3)cc2)CC1)Nc1ccccc1Cl,?,?,8.2µM*,?,?
SMILES,HT1080NT lethal,HT1080 IDH1KD tx,KB-V1 MDR tox,KB-3-1 cytotox,IL-1B inflam inh
CCCCN1C(=O)NC(=O)C2(Cc3c(nc4ccccn4c3=O)N3CCc4ccccc4C32)C1=O (stereo not drawn),-10.5%,0.8%,i,i,21.3
COC(=O)C1=C(c2ccc(F)cc2OCc2ccccc2)C[C@@H]2CC[C@H]1N2C(=O)NCc1ccc([N+](=O)[O-])cc1,-8.7%,-18.9%,i,?,-57.7*
COc1ccc(-n2c(-c3ccccc3Br)nc3ccccc3c2=O)cc1,?,-12.3%,i,i,0.3
CC(c1ccccc1)n1cncc1C(=O)O (stereo not drawn),-1.0%,9.0%,i,i,22.2
C=C1C(=O)O[C@H]2C[C@@H](C)[C@@H]3C=CC(=O)[C@@]3(C)C[C@H]12,?,8.2µM*,?,?,-110.9*
C/C(=N\Nc1ccccc1)c1c(O)[nH]c(=O)[nH]c1=O,?,4.11µM*,i,?,37.8
O=C1NC(=O)C(=Cc2cn(CCOc3ccc4c(c3)OCO4)c3ccccc23)C(=O)N1,-2.6%,-8.2%[9.24 µM],?,20.6µM*,-10.1
C[n+]1c(-c2ccccc2)cc(CCCCc2cc(-c3ccccc3)[n+](C)c(-c3ccccc3)c2)cc1-c1ccccc1,?,?,i,?,-100.3*
Oc1ccc2c3c1O[C@H]1c4oc5ccccc5c4C[C@@]4(O)[C@@H](C2)N(CC2CC2)CC[C@]314,?,?,?,i,-64.8*
C=C(C=O)C[C@@H]1C[C@H](O)C2OC3C[C@]4(C)OC5/C=C\CC6OC7C(CC=CCC6OC5CCCC4OC3CC2O1)OC1CC2OC3CC(=O)OC3C[C@@H](C)C[C@@]2(C)OC1C[C@@H]7C (stereo partly drawn),8.2µM*,.,8.2µM*,4.61µM*,-102.4*
O=C(CN1CCCC1)Nc1ccc(Cl)cc1C(=O)c1ccccc1,-0.3%,10.0%,?,i,-2.2
Cc1ccc(S(=O)(=O)CC(C)(O)C(=O)Nc2cccc(C(F)(F)F)c2)cc1 (stereo not drawn),1.7%,?,i,i,-2.1
C=CCN1C(=O)/C(=C/c2ccc(Br)s2)C(=O)NC1=S,-1.6%,2.4%,i,i,-98.6*
CN1C2c3ccccc3C3C4c5ccccc5C(C31)C(C2[N+](=O)[O-])N4C (stereo not drawn),-10.0%,-1.4%,i,i,10.9
Oc1ccc(Cl)cc1Sc1cc(Cl)ccc1O,20.6µM*,20.6µM*,?,?,-100.8*
CCCCNCc1cc(Cl)c(OCCC)c(OCC)c1,?,?,16.4µM*,i,-63.9*
CCCN1CCc2cccc3c2[C@H]1Cc1ccc(O)c(O)c1-3,3.26µM*,23.1µM*,?,i,-3.1
O=c1c2ccccc2[se]n1-c1ccccc1,23.1µM*,?,?,?,-114.3*
N/C(Cc1ccc(Cl)cc1)=N\OC(=O)c1cccc2ccccc12,?,?,i,i,?
COc1ccc(C(=O)OC2CC3CCC(C2)[N+]3(C)[O-])cc1OC (stereo not drawn),1.9%,2.2%,?,i,14.2
